PubChem BioAssay (NCATS)
Results filed as inconclusive are left out. Calls of active or inactive are those of the source. Unless noted, calls come from the whole dose curve; as a rule, active = well fitted curve in the direction sought with a large enough effect; inconclusive = small, poorly fitted or top-dose-only effect, or another doubt; inactive = no such curve, though single readings can be large; an effect the other way counts as inactive or inconclusive.

Experiments:
[1] = Primary qHTS for inhibitors of nuclear receptor binding SET domain protein 2 (NSD2) in an isogenic RCH-ACV NSD2 p.E1099K mutant (9B) (AID 1645876); note: nearly all actives have a fitted effect of over 70% in size; note: potency is the fitted concentration of half-maximal effect
[2] = Primary qHTS for inhibitors of nuclear receptor binding SET domain protein 2 (NSD2) in an RCH-ACV wild type WT cells (2C) (AID 1645877); note: nearly all actives have a fitted effect of over 70% in size; note: potency is the fitted concentration of half-maximal effect
[3] = molecular target: Glutathione peroxidase 1 (Homo sapiens) (UniProt P07203); assay: Primary qHTS Assay for Inhibitors of Recombinant Selenoprotein Glutathione Peroxidase 1 (GPX1) (AID 1845191); note: nearly all actives have a fitted effect of over 65% in size
Chain of Glutathione peroxidase 1 (Homo sapiens) (P07203 whole entry, looked up): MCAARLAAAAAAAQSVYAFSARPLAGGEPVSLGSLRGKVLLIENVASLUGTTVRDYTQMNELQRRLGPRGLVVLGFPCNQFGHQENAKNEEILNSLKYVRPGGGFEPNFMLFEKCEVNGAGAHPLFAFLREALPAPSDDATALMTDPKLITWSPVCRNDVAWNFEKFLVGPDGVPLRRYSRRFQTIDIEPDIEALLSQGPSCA
Outline: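 Recombinant GPX1 (10 nM final) was preincubated with compound for 30 min at room temperature, then reacted with 1 mM GSH, 0.5 mM CHP, 0.5 mM NADPH and 100 nM glutathione reductase; NADPH fluorescence (340/450 nm) was read at 0 and 15 min.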

[4] = molecular target: Phospholipid hydroperoxide glutathione peroxidase GPX4 (Homo sapiens) (UniProt P36969); assay: Primary qHTS Assay for Inhibitors of Recombinant Selenoprotein Glutathione Peroxidase 4 (GPX4) (AID 1845192); note: nearly all actives have a fitted effect of over 65% in size
Chain of Phospholipid hydroperoxide glutathione peroxidase GPX4 (Homo sapiens) (P36969 whole entry, looked up): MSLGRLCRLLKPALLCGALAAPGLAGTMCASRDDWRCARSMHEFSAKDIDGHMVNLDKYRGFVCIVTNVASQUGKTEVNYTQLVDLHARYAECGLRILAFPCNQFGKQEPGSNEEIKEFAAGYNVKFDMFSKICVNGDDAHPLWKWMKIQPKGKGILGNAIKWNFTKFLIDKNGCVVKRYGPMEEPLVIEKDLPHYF
Outline: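 GR-coupled readout: 100 nM GR, 1 mM GSH, 0.5 mM NADPH; NADPH fluorescence (ex 340/em 450 nm) read at t=0 and after 15 min RT. GPX4 200 nM, preincubated 30 min with compound; substrate 0.5 mM CHP.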

[5] = qHTS drug screen for cell cycle checkpoint inhibitors in PARPi-resistant BRCA-mutant ovarian cancer cell lines. (AID 1963452; calls by dose curve); conditions: PEO1/OlaR viability, CellTiter-Glo luminescence, 96 h, stronger effect = lower value
Outline: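 PEO1, PEO4 and PEO1/OlaR ovarian cancer cells, 600 per well, exposed 96 h at 37C to a dilution series. Viability read by CellTiter-Glo luminescence, normalized to DMSO and empty wells; activity summarized as Z-AUC.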

[6] = measured here: PEO1 parental Z-AUC

Row | SMILES | Potency [1] | Potency [2] | Potency [3] | Potency [4] | Z-AUC [5] | Z-AUC [5, 6] | Z-AUC ([5]; measured here: PEO4 Z-AUC)
1 | C/C=C/C[C@@H](C)C(=O)[C@H]1C(=O)N[C@@H](C(C)C)C(=O)N(C)CC(=O)N(C)[C@@H](CC(C)C)C(=O)N[C@@H](C(C)C)C(=O)N(C)[C@@H](CC(C)C)C(=O)N[C@@H](C)C(=O)N[C@H](C)C(=O)N(C)[C@@H](CC(C)C)C(=O)N(C)[C@@H](CC(C)C)C(=O)N(C)[C@@H](C(C)C)C(=O)N1C | inactive | inactive | inactive | inactive | -0.152 (inactive) | -0.111 | 0.176
2 | C=CC(C)(/C=C/c1ccc(O)cc1)CCC=C(C)C (configuration not stated) | 20.6 µM (active) | 18.4 µM (active) | inactive |  |  |  | 
3 | [2H]C([2H])([2H])C(O)([C@@H](C)/C=C/[C@@H](C)[C@H]1CC[C@H]2/C(=C/C=C3C[C@@H](O)C[C@H](O)C3)CCC[C@]12C)C([2H])([2H])[2H] | inactive | inactive | inactive | inactive |  |  | 
4 | CC1=C2C[C@H]3[C@@H](CC[C@@H]4C[C@H](NS(C)(=O)=O)CC[C@@]43C)[C@@H]2CC[C@@]2(C1)O[C@@H]1C[C@H](C)CN[C@H]1[C@H]2C | 13.2 µM (active) | 13.2 µM (active) | inactive | inactive | 0.848 (inactive) | 0.333 | -0.208
5 | Cc1ccc(-n2nc(C(C)(C)C)cc2NC(=O)NCc2cc(F)ccc2Oc2ccc3c(cnn3CCO)c2)cc1 | 16.6 µM (active) | 14.8 µM (active) | inactive | inactive |  |  | 
6 | Nc1cc(C(F)(F)F)c(-c2nc(N3CCOCC3)nc(N3CCOCC3)n2)cn1 | 0.742 µM (active) | 0.525 µM (active) | inactive | inactive | -0.884 (inactive) | -0.21 | -0.177
7 | CCN1/C(=C/C(C)=O)Sc2ccc(OC(C)=O)cc21 | 16.4 µM (active) | 20.6 µM (active) | inactive |  |  |  | 
8 | Cc1ncc(NC(=O)c2cccc(C(F)(F)F)c2)cc1-c1cnc(OC2CCOCC2)c(N2CCOCC2)c1 | 18.6 µM (active) | 16.6 µM (active) | inactive | inactive | -1.52 (inactive) | -1.38 | -1.33
